Experimental data from PubChem BioAssay (NCATS).
Inconclusive results are not listed. Calls of active or inactive are those of the source. Unless noted, the call rests on the fitted dose curve; in most records, active means well fitted curve in the direction sought with a large enough effect; inconclusive means small, poorly fitted or top-dose-only effect, or another doubt; inactive means no such curve, though single readings can be large; an effect the other way counts as inactive or inconclusive.

Legend:
[1] = AP1 Signaling Pathway (AID 357; active means well fitted curve in either direction with a large enough effect, not every such curve was filed as active;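 further: ME-180 reporter cells stimulated with EGF at its EC50 level; on the % scale 0 is the no-effect control and ±100 the full control effect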); settings: ME-180 AP-1-bla reporter, EGF-induced, beta-lactamase ratio, 5 h; at 7.69 µM (top of the series) unless noted
Outline: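 Titration-series screen for positive or negative modulators of EC50 EGF-induced signaling in ME-180 cells carrying an AP-1-driven beta-lactamase reporter. After 5 hours at 37 degrees Celsius, CCF4 460nm/530nm emission ratio gave %Activity; AC50 values derived.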

[2] = target: Cytochrome P450 1A2 (Homo sapiens) (UniProt P05177); assay: p450-cyp1a2 (AID 410; calls by dose curve; further: potency means the concentration at half of the fitted maximal effect)
Cytochrome P450 1A2 (Homo sapiens), sequence (P05177 whole entry, looked up): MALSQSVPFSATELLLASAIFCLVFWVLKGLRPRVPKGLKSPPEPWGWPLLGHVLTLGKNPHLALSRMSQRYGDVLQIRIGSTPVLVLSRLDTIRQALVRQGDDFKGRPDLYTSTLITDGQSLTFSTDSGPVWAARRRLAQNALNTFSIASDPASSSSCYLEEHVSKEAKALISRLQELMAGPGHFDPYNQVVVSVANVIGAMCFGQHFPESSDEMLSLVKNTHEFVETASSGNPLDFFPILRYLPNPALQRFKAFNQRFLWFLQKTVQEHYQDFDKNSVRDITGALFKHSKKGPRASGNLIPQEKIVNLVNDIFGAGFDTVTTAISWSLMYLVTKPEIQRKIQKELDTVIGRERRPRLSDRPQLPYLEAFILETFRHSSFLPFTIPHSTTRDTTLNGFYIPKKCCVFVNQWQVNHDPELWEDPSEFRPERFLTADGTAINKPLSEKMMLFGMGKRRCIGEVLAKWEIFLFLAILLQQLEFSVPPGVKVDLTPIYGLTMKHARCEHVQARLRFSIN
Outline: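 20nM CYP1A2 with 100uM Luciferin-ME (at Km) in 100mM KPO4; compound preincubated 10 min, NADPH regeneration added, 60 min at room temperature. Luciferin quantified by luminescence after detection reagent; normalized to 57 uM furafylline.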

[3] = NFAT Signaling Pathway (AID 444; active means well fitted curve in either direction with a large enough effect, not every such curve was filed as active;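 further: carbachol stimulus at about its EC50 of 1 µM final; on the % scale 0 is the no-effect control and ±100 the full control effect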); settings: Jurkat NFAT-bla M1, carbachol, beta-lactamase ratio, 5 h; at 7.69 µM (top of the series) unless noted
Outline: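 Read-out: CCF4 FRET ratio (460 nm/530 nm) after 1 h RT dye loading, used for %activity and AC50 from titration series. Cells: Jurkat NFAT-β-lactamase/M1 line, treated with compound plus 1 uM carbachol for 5 h, 37 °C.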

[4] = target: Glucocorticoid receptor (Homo sapiens) (UniProt P04150); assay: GR-EFC Redistribution (AID 451; calls by dose curve; further: potency means the concentration at half of the fitted maximal effect); settings: CHO-K1 GR-EFC translocation, beta-gal luminescence, 2 h
Glucocorticoid receptor (Homo sapiens), sequence (P04150 whole entry, looked up, the tested form may be a part): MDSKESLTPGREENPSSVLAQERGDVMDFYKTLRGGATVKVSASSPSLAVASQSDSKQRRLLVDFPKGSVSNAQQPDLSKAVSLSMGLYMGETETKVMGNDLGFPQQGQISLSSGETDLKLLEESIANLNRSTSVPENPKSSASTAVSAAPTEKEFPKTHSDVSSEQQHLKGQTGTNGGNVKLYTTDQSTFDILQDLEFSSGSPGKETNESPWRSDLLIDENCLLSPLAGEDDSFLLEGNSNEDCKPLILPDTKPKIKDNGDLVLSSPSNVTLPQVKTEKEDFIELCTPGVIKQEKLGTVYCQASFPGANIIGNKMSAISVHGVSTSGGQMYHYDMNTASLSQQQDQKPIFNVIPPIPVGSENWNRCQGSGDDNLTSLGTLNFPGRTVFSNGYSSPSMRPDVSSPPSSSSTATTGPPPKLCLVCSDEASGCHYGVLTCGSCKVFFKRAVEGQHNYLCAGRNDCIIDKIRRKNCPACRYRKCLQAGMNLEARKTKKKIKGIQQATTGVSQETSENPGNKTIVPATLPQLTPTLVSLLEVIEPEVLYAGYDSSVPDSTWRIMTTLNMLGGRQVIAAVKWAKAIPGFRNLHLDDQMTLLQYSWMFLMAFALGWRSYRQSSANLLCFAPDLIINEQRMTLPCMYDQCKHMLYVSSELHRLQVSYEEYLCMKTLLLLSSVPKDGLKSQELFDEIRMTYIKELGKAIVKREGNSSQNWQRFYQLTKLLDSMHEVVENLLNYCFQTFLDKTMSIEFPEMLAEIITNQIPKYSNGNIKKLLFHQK
Outline: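 Translocation of GR-ED fusion to nuclear EA restores b-gal, read by luminescence after 1 h room-temperature detection. Engineered CHO-K1 biosensor cells, 1,000/well, exposed 2 h at 37 C to titrations up to 46 uM final.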

[5] = target: Mitogen-activated protein kinase 10 (Mus musculus) (UniProt Q61831); assay: JNK3 AlphaScreen Assay (AID 530; active means well fitted curve in either direction with a large enough effect, not every such curve was filed as active;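 further: kinase came from lysate of stimulated human HepG2 cells; signal reports phosphorylation of biotinylated GST-cJun 1-79 at Ser73 with 10 µM ATP; on the % scale 0 is the no-effect control and ±100 the full control effect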)
Outline: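 Compound titrations were preincubated 15 minutes at room temperature with substrate, antibody and pre-activated JNK3-containing HepG2 lysate. Reactions were started with 10 uM ATP and stopped with EDTA-containing bead buffer for AlphaScreen detection.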

[6] = target: 3',5'-cyclic-AMP phosphodiesterase 4B (Homo sapiens) (UniProt Q07343); assay: qHTS Assay for Inhibitors of PDE-IV (AID 607; active means well fitted activation curve with a large enough effect in the main read-out, with a control signal flat, not every such curve was filed as active; further: % of control where 0% means no effect)
3',5'-cyclic-AMP phosphodiesterase 4B (Homo sapiens), sequence (Q07343 whole entry, looked up): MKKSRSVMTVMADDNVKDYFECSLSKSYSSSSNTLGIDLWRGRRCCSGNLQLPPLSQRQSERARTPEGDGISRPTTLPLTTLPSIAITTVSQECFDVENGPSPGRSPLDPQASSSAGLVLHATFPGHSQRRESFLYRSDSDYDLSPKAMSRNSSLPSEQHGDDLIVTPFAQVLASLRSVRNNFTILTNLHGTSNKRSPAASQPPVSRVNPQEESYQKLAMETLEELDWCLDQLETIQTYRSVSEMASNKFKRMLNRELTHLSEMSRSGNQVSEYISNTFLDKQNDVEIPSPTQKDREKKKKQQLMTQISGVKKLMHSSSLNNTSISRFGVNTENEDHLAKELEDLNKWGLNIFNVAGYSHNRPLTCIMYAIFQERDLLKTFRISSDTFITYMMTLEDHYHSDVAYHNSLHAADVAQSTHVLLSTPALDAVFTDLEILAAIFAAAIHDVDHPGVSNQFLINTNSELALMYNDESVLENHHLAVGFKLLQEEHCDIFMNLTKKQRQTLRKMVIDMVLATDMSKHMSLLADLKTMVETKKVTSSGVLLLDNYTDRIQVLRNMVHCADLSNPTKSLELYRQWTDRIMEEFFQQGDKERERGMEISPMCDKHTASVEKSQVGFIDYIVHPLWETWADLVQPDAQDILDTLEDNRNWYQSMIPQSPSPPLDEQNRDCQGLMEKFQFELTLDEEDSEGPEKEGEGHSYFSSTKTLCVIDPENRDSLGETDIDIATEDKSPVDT
Outline: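 HEK293 ACTOne cells with CNG channel (1000/well), endogenous PDE4; membrane potential dye, compounds up to 22.9 uM final. Fluorescence Ex 535/Em 590; RO 20-1724 (100 uM final) as reference.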

[7] = target: Cytochrome P450 3A4 (Homo sapiens) (UniProt P08684); assay: qHTS Assay for Activators of Cytochrome P450 3A4 (AID 885); further: nearly all actives have a fitted effect of over 65% in size
Cytochrome P450 3A4 (Homo sapiens), sequence (P08684 whole entry, looked up): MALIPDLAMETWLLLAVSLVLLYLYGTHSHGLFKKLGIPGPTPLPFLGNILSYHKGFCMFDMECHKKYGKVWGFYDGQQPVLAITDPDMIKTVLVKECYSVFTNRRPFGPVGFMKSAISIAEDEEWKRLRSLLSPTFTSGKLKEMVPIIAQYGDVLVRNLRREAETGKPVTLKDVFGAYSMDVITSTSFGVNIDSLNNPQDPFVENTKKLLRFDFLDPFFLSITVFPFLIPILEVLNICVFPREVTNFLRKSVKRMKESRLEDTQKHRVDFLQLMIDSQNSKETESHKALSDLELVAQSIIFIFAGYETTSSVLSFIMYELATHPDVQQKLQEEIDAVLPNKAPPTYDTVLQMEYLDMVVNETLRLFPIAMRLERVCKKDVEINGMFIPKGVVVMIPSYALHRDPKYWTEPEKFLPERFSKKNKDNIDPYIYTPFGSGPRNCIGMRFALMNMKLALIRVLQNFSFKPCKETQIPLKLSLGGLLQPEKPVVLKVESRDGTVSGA
Outline: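 Human CYP3A4 (20 nM) with Luciferin-PPXE at 25 uM (its KM) in 200 mM KPO4; 10 min compound preincubation, then NADPH regeneration and 60 min reaction at RT. Luciferin read by luminescence; normalized to 57 uM ketoconazole full inhibition.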

[8] = Primary qHTS for small molecule stabilizers of the endoplasmic reticulum resident proteome: Secreted ER Calcium Modulated Protein (SERCaMP) assay (AID 1508630); further: on the % scale 0 is the no-effect control and ±100 the full control effect
Outline: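 GLuc-SERCaMP-expressing SH-SY5Y cells, pretreated 16 h with compound, are challenged with thapsigargin to empty ER calcium stores; after 4 h, coelenterazine is added directly to the medium and luminescence is imaged.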

[9] = target: Lysosomal acid glucosylceramidase (Homo sapiens) (UniProt P04062); assay: Glucocerebrosidase-p2 (AID 348; in the data active means potency below about 10 µM; further: potency means the concentration at half of the fitted maximal effect); settings: purified GBA, blue fluorogenic substrate, 40 min
Lysosomal acid glucosylceramidase (Homo sapiens), sequence (P04062 whole entry, looked up): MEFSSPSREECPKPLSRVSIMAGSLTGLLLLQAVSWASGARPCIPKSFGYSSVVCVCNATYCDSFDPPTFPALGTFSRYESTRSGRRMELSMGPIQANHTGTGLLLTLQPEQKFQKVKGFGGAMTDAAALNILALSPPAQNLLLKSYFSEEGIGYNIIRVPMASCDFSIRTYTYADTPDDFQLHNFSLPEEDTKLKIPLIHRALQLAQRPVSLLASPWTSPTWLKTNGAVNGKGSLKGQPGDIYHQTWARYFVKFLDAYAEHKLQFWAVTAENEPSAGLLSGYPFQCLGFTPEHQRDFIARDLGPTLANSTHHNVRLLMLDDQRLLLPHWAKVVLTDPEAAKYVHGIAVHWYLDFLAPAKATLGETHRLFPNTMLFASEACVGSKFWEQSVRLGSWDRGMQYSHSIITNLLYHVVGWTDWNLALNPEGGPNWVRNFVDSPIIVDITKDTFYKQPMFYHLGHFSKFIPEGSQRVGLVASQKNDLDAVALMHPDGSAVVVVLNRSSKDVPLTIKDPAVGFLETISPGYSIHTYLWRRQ
Outline: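 Compounds titrated from 0.6 nM upwards against 0.2 nM enzyme in pH 5.9 citric acid/KH2PO4, taurocholate, tween-20; blue fluorogenic substrate 80 uM, 40 min room temperature, stopped and read Ex 365/Em 440 for AC50.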

[10] = Stat Signaling Pathway (AID 446; active means well fitted curve in either direction with a large enough effect, not every such curve was filed as active); settings: ME-180 SIE beta-lactamase reporter, IL-6 stimulated, 5 h; at 7.69 µM (top of the series) unless noted
Outline: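 ME-180 cells carrying a SIE-driven beta-lactamase reporter are stimulated with 40 pM IL-6 for 5 h at 37C in the presence of compound. The 460/530 nm FRET substrate ratio is read after 2.5 h at RT. Data are normalised to 300 pM IL-6 and to 125 nM JAK inhibitor controls.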

[11] = target: Glucocorticoid receptor (Homo sapiens) (UniProt P04150); assay: GR-GFP Redistribution (AID 450;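 active means compounds whose dose series gives a full or clear partial fitted curve of increased nuclear translocation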; further: potency means the concentration at half of the fitted maximal effect); settings: U2OS GR-GFP nuclear translocation, laser cytometry, 2 h
[12] = target: Cytochrome P450 3A4 (Homo sapiens) (UniProt P08684); assay: qHTS Assay for Inhibitors and Substrates of Cytochrome P450 3A4 (AID 884); further: potency means the concentration at half of the fitted maximal effect; nearly all actives have a fitted effect of over 50% in size
Outline: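 20 nM human CYP3A4 with 25 uM Luciferin-PPXE (at KM) in 200 mM KPO4, preincubated 10 min with compound; NADPH regeneration started a 60 min RT reaction. Luciferin detected by luminescence, normalized to 57 uM ketoconazole as full inhibition.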

[13] = target: Dual specificity protein kinase CLK4 (Homo sapiens) (UniProt Q9HAZ1); assay: qHTS Assay for Inhibitors of CDC-like Kinase 4 (Kinase-Glo Assay) (AID 1770); further: nearly all actives have a fitted effect of over 65% in size; further: potency means the concentration at half of the fitted maximal effect
Dual specificity protein kinase CLK4 (Homo sapiens), sequence (Q9HAZ1 whole entry, looked up): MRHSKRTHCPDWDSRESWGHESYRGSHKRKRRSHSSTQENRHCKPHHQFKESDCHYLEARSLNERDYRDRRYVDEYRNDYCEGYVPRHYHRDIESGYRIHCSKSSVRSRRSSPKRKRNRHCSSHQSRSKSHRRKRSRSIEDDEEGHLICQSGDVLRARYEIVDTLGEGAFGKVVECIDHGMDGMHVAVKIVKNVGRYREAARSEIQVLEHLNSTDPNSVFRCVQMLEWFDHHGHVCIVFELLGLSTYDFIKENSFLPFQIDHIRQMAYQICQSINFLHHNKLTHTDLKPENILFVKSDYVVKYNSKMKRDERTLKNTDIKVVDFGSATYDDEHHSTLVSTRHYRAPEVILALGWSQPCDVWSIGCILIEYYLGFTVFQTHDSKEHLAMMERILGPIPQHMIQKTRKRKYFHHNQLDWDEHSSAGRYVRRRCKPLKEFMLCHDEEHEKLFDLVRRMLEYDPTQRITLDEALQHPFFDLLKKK
Outline: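 Recombinant human Clk4 (25 nM) phosphorylated RS repeat peptide (100 uM) with 1 uM ATP in Tris pH 7.5/MgCl2/EGTA/DTT/Triton buffer for 4.5 h at room temperature. Residual ATP was quantified by Kinase-Glo luciferase luminescence.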

[14] = target: Dual specificity protein kinase CLK4 (Homo sapiens) (UniProt Q9HAZ1); assay: qHTS Assay for Inhibitors of CDC-like Kinase 4 (ADP-Glo Assay) (AID 1771); further: nearly all actives have a fitted effect of over 70% in size; further: potency means the concentration at half of the fitted maximal effect
Outline: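 25 nM Clk4 with 100 uM RS repeat peptide and 1 uM ATP (final) in buffer with 2 mM MgCl2, 0.5 mM EGTA, 2.5 mM DTT, 0.01% Triton X-100; 1 h at room temperature; ADP-Glo luminescence for ADP formed.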

[15] = target: Dual specificity protein kinase CLK4 (Homo sapiens) (UniProt Q9HAZ1); assay: qHTS Assay for Inhibitors of CDC-like Kinase 4 (ADP-FP Assay) (AID 1795); further: nearly all actives have a fitted effect of over 60% in size; further: potency means the concentration at half of the fitted maximal effect
Outline: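 Recombinant human Clk4 (6.25 nM) phosphorylated RS repeat peptide (100 uM) with 1 uM ATP in Tris pH 7.5/MgCl2/EGTA/DTT/Triton buffer for one hour. ADP was quantified by Transcreener competitive fluorescence polarization against an ADP calibration curve.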

[16] = target: Ubiquitin carboxyl-terminal hydrolase 1 (Homo sapiens) (UniProt O94782); assay: Inhibitors of USP1/UAF1: Pilot qHTS (AID 504865);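 further: rhodamine fluorescence freed from ubiquitin-rhodamine substrate followed over time; top concentration of the series differs between compounds; on the % scale 0 is the no-effect control and ±100 the full control effect; nearly all actives have a fitted effect of over 35% in size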
Ubiquitin carboxyl-terminal hydrolase 1 (Homo sapiens), sequence (O94782 whole entry, looked up): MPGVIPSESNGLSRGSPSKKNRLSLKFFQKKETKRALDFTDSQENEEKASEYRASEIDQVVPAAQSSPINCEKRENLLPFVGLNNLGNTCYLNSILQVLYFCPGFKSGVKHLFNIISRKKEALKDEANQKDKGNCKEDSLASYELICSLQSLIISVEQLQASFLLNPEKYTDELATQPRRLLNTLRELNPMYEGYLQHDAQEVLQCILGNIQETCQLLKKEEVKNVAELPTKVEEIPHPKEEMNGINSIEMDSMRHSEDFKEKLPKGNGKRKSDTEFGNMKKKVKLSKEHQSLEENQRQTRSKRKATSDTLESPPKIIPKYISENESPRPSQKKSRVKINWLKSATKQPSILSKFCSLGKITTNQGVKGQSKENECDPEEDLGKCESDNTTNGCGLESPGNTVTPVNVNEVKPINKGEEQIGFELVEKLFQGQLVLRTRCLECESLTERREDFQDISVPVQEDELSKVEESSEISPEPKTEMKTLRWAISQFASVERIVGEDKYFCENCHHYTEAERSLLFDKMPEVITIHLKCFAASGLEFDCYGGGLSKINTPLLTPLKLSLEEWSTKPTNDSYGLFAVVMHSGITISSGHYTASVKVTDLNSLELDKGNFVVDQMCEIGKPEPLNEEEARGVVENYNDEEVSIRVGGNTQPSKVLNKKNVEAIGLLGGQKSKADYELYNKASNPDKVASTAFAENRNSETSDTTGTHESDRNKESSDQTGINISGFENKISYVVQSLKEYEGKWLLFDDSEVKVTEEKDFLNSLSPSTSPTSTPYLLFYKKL
Outline: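 USP1/UAF1 complex (1nM) preincubated with compound 15 min at room temperature, then Ub-Rho substrate (150nM final) added. Fluorescence read kinetically at 480/540 nm, 6 reads every 60 seconds. Buffer: 50mM HEPES pH 7.8, 0.5mM EDTA, 0.1 mg/ml BSA, 1mM TCEP, 0.01% Tween-20.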

[17] = target: Cytochrome P450 2C9 (Homo sapiens) (UniProt P11712); assay: qHTS Assay for Inhibitors and Substrates of Cytochrome P450 2C9 (AID 883); further: on the % scale 0 is the no-effect control and ±100 the full control effect; nearly all actives have a fitted effect of over 60% in size
Cytochrome P450 2C9 (Homo sapiens), sequence (P11712 whole entry, looked up): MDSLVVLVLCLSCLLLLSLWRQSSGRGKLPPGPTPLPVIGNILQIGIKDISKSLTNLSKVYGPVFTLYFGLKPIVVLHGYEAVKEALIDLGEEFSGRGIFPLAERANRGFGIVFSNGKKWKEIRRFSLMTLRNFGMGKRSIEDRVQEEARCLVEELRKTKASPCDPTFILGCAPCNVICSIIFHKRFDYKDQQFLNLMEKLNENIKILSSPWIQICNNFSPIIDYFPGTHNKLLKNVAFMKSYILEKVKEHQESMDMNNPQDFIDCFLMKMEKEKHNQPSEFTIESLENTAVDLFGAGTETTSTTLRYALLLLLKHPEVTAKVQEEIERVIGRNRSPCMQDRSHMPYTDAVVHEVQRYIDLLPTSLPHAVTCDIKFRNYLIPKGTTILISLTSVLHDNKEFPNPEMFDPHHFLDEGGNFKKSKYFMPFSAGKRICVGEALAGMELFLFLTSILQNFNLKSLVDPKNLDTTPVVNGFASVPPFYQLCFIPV
Outline: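 Luminescent read-out of deoxyluciferin hydroxylation, normalized to 57uM sulphaphenazole (AC100). Reaction: 10nM enzyme, 100uM Luciferin-H (equal to KM), 25mM KPO4, 10 min compound preincubation, then 60 min with NADPH regeneration, both at 37C.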

[18] = target: Cytochrome P450 2C19 (Homo sapiens) (UniProt P33261); assay: qHTS Assay for Inhibitors and Substrates of Cytochrome P450 2C19 (AID 899); further: potency means the concentration at half of the fitted maximal effect; nearly all actives have a fitted effect of over 60% in size
Outline: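 Luminescence readout of luciferin formed from 10uM Luciferin-H EGE (KM level) by 5 nM CYP2C19 in 50mM KPO4. 60 min NADPH-driven reaction at 37C after 10 min compound preincubation; data scaled to 57uM ketoconazole inhibition.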

O=C(c1csnn1)N1CCC2(CC1)CN(c1cccc(-c3ccccc3)c1)C2
active: Potency [2] 12.6 µM
inactive: activity change, negative = inhibition [1] -15.1% | activity change, negative = inhibition [3] -11.3% | Potency [4] > 46 µM | Potency [5] | Potency [6] | Potency [7] | outcome [8]

NC(=O)c1ccccc1-c1nc(-n2ccnc2)c2ccccc2n1
active: Potency [2] 2.51 µM | Potency [12] 3.98 µM
inactive: Potency [9] > 11.4 µM | activity change, negative = inhibition [1] 11.1% | activity change, negative = inhibition [3] -3.23% | activity, negative = inhibition [10] -1.41% | Potency [11] > 46 µM | Potency [4] > 46 µM | Potency [5] | Potency [6] | Potency [7] | Potency [13] | Potency [14] | Potency [15] | Potency [16] | outcome [8]

CNc1nc(-c2cccnc2)nc2ccccc12
active: Potency [2] 0.1 µM | Potency [12] 6.31 µM | Potency [13] 4.47 µM | Potency [14] 6.31 µM | Potency [15] 3.98 µM
inactive: Potency [9] > 11.4 µM | activity change, negative = inhibition [1] 14.7% | activity change, negative = inhibition [3] 2.11% | activity, negative = inhibition [10] -3.74% | Potency [11] > 46 µM | Potency [4] > 46 µM | Potency [5] | Potency [6] | activity change, negative = inhibition [17] 82.3% [at 2.29 µM] | Potency [16] | outcome [8]

CNc1ncncc1-c1ccccc1C
active: Potency [2] 12.6 µM | Potency [12] 0.631 µM
inactive: Potency [9] > 11.4 µM | activity change, negative = inhibition [1] 7.16% | activity change, negative = inhibition [3] 9.64% | activity, negative = inhibition [10] 2.49% | Potency [11] > 46 µM | Potency [4] > 46 µM | Potency [5] | Potency [6] | Potency [7] | Potency [13] | Potency [14] | Potency [15] | Potency [16] | outcome [8]

O=C(CCCCCN1C(=O)c2cccc3cccc(c23)C1=O)NO
inactive: outcome [8]

COc1ccc(CNc2cc(-c3cccnc3)ncn2)c(OC)c1
inactive: Potency [9] > 11.4 µM | activity change, negative = inhibition [1] -14.6% | activity change, negative = inhibition [3] 10.5% | activity, negative = inhibition [10] 2.95% | Potency [11] > 46 µM | Potency [4] > 46 µM | Potency [5] | Potency [6] | Potency [7] | Potency [16] | outcome [8]
active: Potency [2] 1.26 µM | Potency [12] 1.58 µM | Potency [13] 8.91 µM | Potency [14] 8.91 µM | Potency [15] 10 µM

COc1cccc(Cn2c(=O)c(-c3ccc(Cl)cc3)nc3cnc(N4CCNCC4)nc32)c1
inactive: Potency [9] > 11.4 µM | Potency [11] > 9.22 µM | Potency [4] > 46 µM | Potency [6] | Potency [7] | Potency [13] | Potency [14] | Potency [15] | Potency [16] | outcome [8]

N#Cc1cccc(-c2cncnc2NCc2ccccc2)c1
inactive: Potency [9] > 11.4 µM | activity change, negative = inhibition [1] 1.22% | activity change, negative = inhibition [3] 2.64% | activity, negative = inhibition [10] -1.62% | Potency [11] > 46 µM | Potency [4] > 46 µM | Potency [5] | Potency [6] | Potency [7] | Potency [13] | Potency [14] | Potency [15] | Potency [16] | outcome [8]
active: Potency [2] 5.01 µM | Potency [12] 1.26 µM | Potency [18] 7.94 µM

Cc1cccc(CNc2ncncc2-c2cccnc2)c1
inactive: Potency [9] > 11.4 µM | activity change, negative = inhibition [1] 11.8% | activity change, negative = inhibition [3] 12% | activity, negative = inhibition [10] 10.4% | Potency [11] > 46 µM | Potency [4] > 46 µM | Potency [5] | Potency [6] | Potency [7] | Potency [13] | Potency [14] | Potency [15] | Potency [16] | outcome [8]
active: Potency [2] 0.794 µM | Potency [12] 0.631 µM

COCCn1c(=O)c(-c2cccc(C#N)c2)nc2cnc(Oc3ccc(OC)cc3)nc21
active: Potency [2] 12.6 µM | Potency [12] 2.51 µM
inactive: Potency [9] > 11.4 µM | activity change, negative = inhibition [1] -21.9% | activity change, negative = inhibition [3] 7% | activity, negative = inhibition [10] -15% | Potency [11] > 9.22 µM | Potency [4] > 46 µM | Potency [5] | Potency [6] | Potency [7] | Potency [13] | Potency [14] | Potency [15] | Potency [16] | outcome [8]

COc1ncc2nc(-c3ccc(F)cc3)c(=O)n(Cc3ccc(F)cc3)c2n1
active: Potency [2] 1.58 µM | Potency [12] 3.16 µM
inactive: Potency [9] > 11.4 µM | activity change, negative = inhibition [1] 1.72% | activity change, negative = inhibition [3] -1.74% | activity, negative = inhibition [10] -13.2% | Potency [11] > 9.22 µM | Potency [4] > 46 µM | Potency [5] | Potency [6] | Potency [7] | Potency [13] | Potency [14] | Potency [15] | Potency [16] | outcome [8]

CCNc1ncc2nc(-c3ccc(OC)cc3)c(=O)n(CCC#N)c2n1
inactive: Potency [9] > 11.4 µM | activity change, negative = inhibition [1] -5.2% | activity change, negative = inhibition [3] -15.6% | activity, negative = inhibition [10] -7.35% | Potency [11] > 9.22 µM | Potency [4] > 46 µM | Potency [5] | Potency [6] | Potency [7] | Potency [13] | Potency [14] | Potency [15] | Potency [16] | outcome [8]
active: Potency [2] 10 µM

O=c1c(-c2ccccc2)nc2cncnc2n1-c1ccccc1
active: Potency [2] 5.01 µM
inactive: Potency [9] > 11.4 µM | activity change, negative = inhibition [1] -10.5% | activity change, negative = inhibition [3] 2.09% | activity, negative = inhibition [10] 0.883% | Potency [11] > 9.22 µM | Potency [4] > 46 µM | Potency [5] | Potency [13] | Potency [14] | Potency [15] | Potency [16] | outcome [8]
